# Measurements as given in PubChem BioAssay.
# Several values for one entry are separate records, joined by “and”; a condition that tells them apart may be missing. Equal values may be shown once. Records with an inconclusive call do not appear. Some structures have more than one record in an assay (separate samples or runs), and their calls can disagree. Activity calls are given as the source filed them.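 How the source made its calls, unless noted: active means at least 20% inhibition of 6-phosphogluconate dehydrogenase activity; inactive means the rest.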
# How the values were obtained:
# [1] = target: 6-phosphogluconate dehydrogenase, decarboxylating (Homo sapiens) (UniProt P52209); test: 6PGD enzyme inhibitors, primary screen, biochemical, human, recombinant enzyme, NADPH absorbance (AID 1159550); settings: recombinant 6PGD, NADPH absorbance 341 nm; at 10 µM; stronger effect = higher value
# Sequence of 6-phosphogluconate dehydrogenase, decarboxylating (Homo sapiens) (P52209 whole entry, looked up): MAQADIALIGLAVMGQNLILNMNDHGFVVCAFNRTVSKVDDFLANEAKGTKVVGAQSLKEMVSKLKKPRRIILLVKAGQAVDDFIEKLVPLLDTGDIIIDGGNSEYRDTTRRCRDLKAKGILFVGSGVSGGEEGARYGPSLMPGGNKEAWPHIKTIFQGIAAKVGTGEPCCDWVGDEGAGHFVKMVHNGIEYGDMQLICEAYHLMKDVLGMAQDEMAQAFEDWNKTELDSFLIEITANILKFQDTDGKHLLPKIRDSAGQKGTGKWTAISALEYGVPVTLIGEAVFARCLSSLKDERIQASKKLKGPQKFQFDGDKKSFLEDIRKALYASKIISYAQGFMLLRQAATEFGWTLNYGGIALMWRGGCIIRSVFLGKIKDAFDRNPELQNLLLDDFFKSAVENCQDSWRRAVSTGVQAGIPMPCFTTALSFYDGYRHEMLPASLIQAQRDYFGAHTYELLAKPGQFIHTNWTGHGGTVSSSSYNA
# [2] = sensitizers of A549 cells to miR-34 induction, primary screen, imaging, A549 dox-inducible miR-34, nuclei and caspase counts (AID 1347080;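 active means compounds whose cell count with miR-34 switched on is under 0.7 times the count with it off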); settings: A549 miR-34 inducible, Hoechst nuclei count, 48 h
# [3] = liver-stage malaria parasite growth inhibition, primary screen, cell-based, HepG2, luciferase luminescence, HepG2 viability (AID 624349; in the data active means parasite load remaining mostly below about 12%, no sharp cut-off; inactive means mostly above about 10%;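 further: 100% = mean of DMSO negative control wells on the same plate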); settings: P. berghei liver stage in HepG2, luciferase luminescence, concentration not given here; parasite load remaining: stronger effect = lower value; viability: measured here: HepG2 viability without parasites
# [4] = growth inhibition of DIPG glioma cells, dose response, cell-based, SU-DIPG-XIII, MIPE4.0, CellTiter-Glo, qHTS (AID 1347061; cut-off not given, nearly all actives have AC50 up to about 37 µM;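 further: cells exposed to compound for 48 hours before readout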); settings: SU-DIPG-XIII viability, CellTiter-Glo ATP luminescence
# [5] = growth inhibition of DIPG glioma cells, dose response, cell-based, SU-DIPG-IV, MIPE4.0, CellTiter-Glo, qHTS (AID 1347063; cut-off not given, nearly all actives have AC50 up to about 30 µM;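 further: compound exposure lasted 48 hours before the viability readout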); settings: SU-DIPG-IV viability, CellTiter-Glo ATP luminescence
# [6] = target: Mitogen-activated protein kinase 7 (Homo sapiens) (UniProt Q13164); test: ERK5 transactivation activators in reporter cells, primary screen, cell-based, HTS (AID 1508626;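 active means luciferase signal above three times the same-plate solvent-only control wells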;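 further: luciferase driven by Gal4-ERK5 fusion binding five Gal4 sites before minimal TATA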); settings: HeLa Gal4-ERK5 transactivation, 18 h, at 5 µM, stronger effect = higher value
# Sequence of Mitogen-activated protein kinase 7 (Homo sapiens) (Q13164 whole entry, looked up, the tested form may be a part): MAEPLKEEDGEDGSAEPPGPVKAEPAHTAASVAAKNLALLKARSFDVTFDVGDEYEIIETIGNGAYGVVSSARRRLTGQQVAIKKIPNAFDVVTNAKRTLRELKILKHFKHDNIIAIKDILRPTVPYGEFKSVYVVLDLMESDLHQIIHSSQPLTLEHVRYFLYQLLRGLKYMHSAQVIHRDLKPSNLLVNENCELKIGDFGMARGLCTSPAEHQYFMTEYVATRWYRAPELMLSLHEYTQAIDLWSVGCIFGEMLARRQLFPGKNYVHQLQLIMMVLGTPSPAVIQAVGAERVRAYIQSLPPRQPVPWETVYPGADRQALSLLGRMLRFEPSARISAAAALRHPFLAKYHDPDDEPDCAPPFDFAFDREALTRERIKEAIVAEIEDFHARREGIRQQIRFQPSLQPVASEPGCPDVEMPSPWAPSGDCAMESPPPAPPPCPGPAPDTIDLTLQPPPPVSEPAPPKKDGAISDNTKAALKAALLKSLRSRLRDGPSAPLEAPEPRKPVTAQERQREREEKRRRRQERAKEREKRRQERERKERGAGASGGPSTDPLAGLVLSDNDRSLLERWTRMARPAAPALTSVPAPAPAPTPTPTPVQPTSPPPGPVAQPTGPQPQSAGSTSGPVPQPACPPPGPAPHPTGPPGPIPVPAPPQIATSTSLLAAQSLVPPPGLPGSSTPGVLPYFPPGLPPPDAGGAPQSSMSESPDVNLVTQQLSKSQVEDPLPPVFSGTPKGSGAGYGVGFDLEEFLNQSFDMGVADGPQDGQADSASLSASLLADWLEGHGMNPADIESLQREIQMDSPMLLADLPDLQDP
# [7] = hESC survival regulators, cell-based (AID 493140; call rule not given here;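 further: cells exposed to compounds for four days before counting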); settings: human embryonic stem cell survival screen; stronger effect = higher value
# [8] = viability rescue of complex I mutant cybrids, primary screen, cell-based, galactose medium, ATP luminescence (AID 1645843;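 active means z-score of at least 1.8 in each of two replicates, scored against plate mean and spread of sample wells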;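 further: positive z means more ATP and so rescue of galactose-driven cybrid death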); settings: complex I mutant cybrid cells, 72 h, stronger effect = higher value
# [9] = survival rescue of mitochondrial mutant cells in low glucose, primary screen, MELAS cybrids, Rieske KO mouse fibroblasts, CellTiter-Glo (AID 1508586;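 active means mean z-score across replicates of 1.96 or higher in either the MELAS or the Rieske mutant cell line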;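 further: z relative to plate mean and SD of compound and empty wells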)
# [10] = target: NAD(+) hydrolase SARM1 (Homo sapiens) (UniProt Q6SZW1); test: SARM1 TIR NADase inhibitors, cell lysate, NAD-Glo luminescence (AID 1508614;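 active means compound whose remaining NAD level is above about 45 nM, limit read from the data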); settings: SAM-TIR HEK293T lysate NADase, at 1 µM, stronger effect = higher value
# Sequence of NAD(+) hydrolase SARM1 (Homo sapiens) (Q6SZW1 whole entry, looked up): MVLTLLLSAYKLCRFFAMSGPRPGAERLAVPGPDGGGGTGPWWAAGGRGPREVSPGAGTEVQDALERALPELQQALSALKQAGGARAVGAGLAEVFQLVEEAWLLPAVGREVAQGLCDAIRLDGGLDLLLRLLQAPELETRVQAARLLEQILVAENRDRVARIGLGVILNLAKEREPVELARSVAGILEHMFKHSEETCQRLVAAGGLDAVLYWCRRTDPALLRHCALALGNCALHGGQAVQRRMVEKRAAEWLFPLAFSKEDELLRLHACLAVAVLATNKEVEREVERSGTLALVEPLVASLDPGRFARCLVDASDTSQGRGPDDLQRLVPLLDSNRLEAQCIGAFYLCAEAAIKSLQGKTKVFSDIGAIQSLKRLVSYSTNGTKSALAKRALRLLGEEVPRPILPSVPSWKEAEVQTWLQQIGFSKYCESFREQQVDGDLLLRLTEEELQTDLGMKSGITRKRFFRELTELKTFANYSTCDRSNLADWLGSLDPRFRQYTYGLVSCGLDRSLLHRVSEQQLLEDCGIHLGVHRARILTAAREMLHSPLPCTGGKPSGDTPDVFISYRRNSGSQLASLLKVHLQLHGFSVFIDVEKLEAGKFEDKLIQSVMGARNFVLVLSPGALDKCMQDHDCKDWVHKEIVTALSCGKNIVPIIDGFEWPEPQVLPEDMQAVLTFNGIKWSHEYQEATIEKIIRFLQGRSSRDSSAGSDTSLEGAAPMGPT
# [11] = growth inhibition of DIPG glioma cells, dose response, cell-based, JHH-DIPG-1, MIPE4.0, CellTiter-Glo, qHTS (AID 1347062; cut-off not given, nearly all actives have AC50 up to about 27 µM); settings: JHH-DIPG-1 viability, CellTiter-Glo ATP luminescence
# [12] = stronger effect = lower value, cell number ratio, induced over uninduced
# [13] = measured here: relative caspase fold change +Dox/-Dox
# [14] = measured here: total cells with miR-34 induction, stronger effect = lower value
# [15] = measured here: total cells without miR-34 induction
# [16] = MELAS cybrid survival, CellTiter-Glo 48 h, stronger effect = higher value
# [17] = Rieske KO mouse fibroblast survival, CellTiter-Glo 72 h
Compound,inhibition [1],"fold change [2, 12]","fold change [2, 13]","cell count [2, 14]","cell count [2, 15]",parasite load remaining [3],viability [3],outcome [4],AC50 [5],luciferase signal [6],survival [7],z-score [8],"z-score [9, 16]","z-score [9, 17]",remaining NAD [10],outcome [5],outcome [11]
O[C@H]1[C@H]2c3cc4c(cc3CN3CCC(=C[C@@H]1O)[C@H]23)OCO4,9.07% (inactive),1.05 (inactive),1.33,1670,1580,,,,,,,,,,,,
C[C@H]1[C@H](C)CC[C@]2(C(=O)O)CC[C@]3(C)C(=CC[C@@H]4[C@@]5(C)CC[C@H](O)C(C)(C)[C@@H]5CC[C@]43C)[C@H]12,14.7% (inactive),0.941 (inactive),1.58,8760,9310,32.3% (inactive),73.8%,inactive,42.9 µM (active),40 AU (inactive),,,,,,,
C=C[C@H]1CN2CCC1C[C@@H]2[C@@H](O)c1ccnc2ccc(OC)cc12 (some centres undefined),-0.543% (inactive),1.07 (inactive),1.29,9920,9300,28.6% (inactive),94.6%,,,,6.17 (inactive),-1.04 (inactive),,,,,
CC(=O)N[C@@H](Cc1ccccc1)C(=O)O,-1.76% (inactive),0.922 (inactive),1.14,8280,8980,,,,,,,,,,,,
CC[C@H](CO)NCCN[C@H](CC)CO,-0.439% (inactive),0.912 (inactive),0.977,8580,9410,28.5% (inactive) and 112% (inactive),48.5% and 92.2%,,,,12.8 (inactive),,0.519 (inactive),0.22,,,
CN1[C@@H]2CC[C@H]1CC(OC(=O)[C@H](CO)c1ccccc1)C2 (some centres undefined),-17.7% (inactive),0.891 (inactive),1.14,8370,9390,60.1% (inactive),43.8%,,,144 AU (inactive),,,-0.995 (inactive),-0.351,10 nM (inactive),,
NC(=NCc1ccccc1)NC(=O)c1nc(Cl)c(N)nc1N,-0.294% (inactive),,,,,116% (inactive) and 20% (inactive),89.9% and 61%,,,56 AU (inactive),1.67 (inactive),-0.87 (inactive) and -0.455 (inactive),2.18 (active) and 1.24 (inactive),1.18 and 1.91,,inactive,
O=C1O[C@H]([C@@H](O)CO)C(O)=C1O,-9.94% (inactive),0.839 (inactive),1.22,7560,9010,-6.73% (active),110%,,,60 AU (inactive),,,-0.883 (inactive),-0.395,10 nM (inactive),,
CO[C@H]1C[C@H](O[C@H]2[C@H](C)[C@@H](O[C@@H]3O[C@H](C)C[C@H](N(C)C)[C@H]3O)[C@@H](C)C[C@@]3(CO3)C(=O)[C@H](C)[C@@H](O)[C@@H](C)[C@@H](C)OC(=O)[C@@H]2C)O[C@@H](C)[C@@H]1O,-12.7% (inactive),0.882 (inactive),0.459,8150,9240,43.4% (inactive),44.8%,,,32 AU (inactive),,,,,10 nM (inactive),,
COc1ccc2ccc(=O)oc2c1CC=C(C)C,9.51% (inactive),0.94 (inactive),0.78,8510,9050,,,,,36 AU (inactive),,,-0.211 (inactive),-1.1,,inactive,inactive
CC(Oc1ccccc1)C(=O)N[C@@H]1C(=O)N2[C@@H]1SC(C)(C)[C@@H]2C(=O)O (some centres undefined),1.89% (inactive),0.935 (inactive) and 0.907 (inactive),1.21 and 2.74,8390 and 12400,8980 and 13600,116% (inactive) and 55% (inactive),109% and 84.1%,,,36 AU (inactive),7.92 (inactive),,-0.192 (inactive),-0.917,10 nM (inactive),,
CO/N=C(\C(=O)N[C@@H]1C(=O)N2C(C(=O)OCOC(=O)C(C)(C)C)=C(/C=C\c3scnc3C)CS[C@H]12)c1csc(N)n1,-4.41% (inactive),,,,,,,inactive,,,,,,,10 nM (inactive),,inactive
CN[C@@H]1[C@@H](O[C@H]2O[C@H](CO)[C@@H](N)[C@H](O)[C@H]2O)O[C@H]2C[C@@H](N)[C@@H](O[C@H]3[C@H](O)[C@@H](O)[C@H](N)C[C@@H]3N)O[C@@H]2[C@@H]1O,3.92% (inactive),0.906 (inactive),1.04,9860,10900,21.5% (inactive),69%,,,28 AU (inactive),,0.86 (inactive),0.598 (inactive),0.317,10 nM (inactive),,
CCOc1ccc2c(c1)C(C)=CC(C)(C)N2,17.3% (inactive),0.841 (inactive),1.09,8590,10200,29.9% (inactive),95.9%,,,48 AU (inactive),2.08 (inactive),,1.71 (inactive),0.609,,,
O=C(N[C@@H](Cc1ccccc1)C(=O)CCl)OCc1ccccc1,6.1% (inactive),1.3 (inactive),1.36,816,626,,,,,,,-1.33 (inactive),,,,,
